The panel holds about 79,000 compounds, 15% with a hit somewhere; the sample as a whole holds those more often. Values without a mark were called inactive. The source made the active and inactive calls. Cut-off read from the data, not from the text of the source: active = growth inhibition above about 70%; inactive = the rest.
Assays:
[1] = NCI Yeast Anticancer Drug Screen. Data for the rad50 strain (AID 155);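 note: 0% = growth of vehicle-only cultures of the same strain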; conditions: S. cerevisiae rad50 strain growth inhibition; at 50.0 µM; hits give high values
Outline: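 A DNA repair-deficient yeast mutant serves as the test organism; compound-induced growth inhibition is calculated against vehicle-treated cells.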

[2] = NCI Yeast Anticancer Drug Screen. Data for the mec2-1 strain (AID 157); conditions: S. cerevisiae mec2-1 strain, at 50.0 µM, hits give high values
Outline: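 Mutant yeast (mec2-1) grown with compound; growth inhibition relative to vehicle control reported.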

[3] = NCI Yeast Anticancer Drug Screen. Data for the sgs1 mgt1 strain (AID 161);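 note: 0% = growth of cultures given vehicle only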; conditions: S. cerevisiae sgs1 mgt1 strain, at 50.0 µM, hits give high values
Outline: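 Percent growth inhibition was derived by comparing compound-exposed mutant yeast with vehicle-exposed cultures. The strain carries alterations in DNA damage repair.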

[4] = NCI Yeast Anticancer Drug Screen. Data for the cln2 rad14 strain (AID 165);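 note: 0% = growth equal to vehicle treated cultures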; conditions: S. cerevisiae cln2 rad14 strain, at 50.0 µM, hits give high values
Outline: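 Readout is yeast growth inhibition versus vehicle-treated controls, using a strain with cln2 and rad14 alterations exposed to compound.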

[5] = NCI Yeast Anticancer Drug Screen. Data for the bub3 strain (AID 167); conditions: S. cerevisiae bub3 mutant strain, at 50.0 µM, hits give high values
Outline: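 Inhibition values come from growth of compound-treated mutant yeast normalised to vehicle-treated controls.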

[6] = NCI Yeast Anticancer Drug Screen. Data for the mlh1 rad18 strain (AID 175); conditions: S. cerevisiae mlh1 rad18 strain growth inhibition; at 50.0 µM; hits give high values
Outline: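 Genetically defined yeast (DNA repair-deficient) exposed to compounds; growth inhibition determined relative to vehicle.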

| SMILES | growth inhibition [1] | growth inhibition [2] | growth inhibition [3] | growth inhibition [4] | growth inhibition [5] | growth inhibition [6] |
| --- | --- | --- | --- | --- | --- | --- |
| CN(C)c1ccc(C=Nc2ccc3c(c2)C(N2CCOCC2)c2ccccc2-3)cc1 (configuration not stated) | -14.7% | -7% | -38.1% | -5.3% | -15.8% | 0.35% |
| Nc1ccc(S(=O)(=O)Nc2nccs2)cc1 | -0.6% | -17.2% | -3.7% | 6.05% | -1.85% | -3.4% |
| C[n+]1nnn(/N=C\c2ccccc2)c1N | -3.55% | 11.8% | 10.1% | -0.95% | 8.75% | 11.6% |
| CCCC(=O)OCC1OC2OC(C)(C)OC2C2OC(C)(C)OC12 (configuration not stated) | -4.45% | -2.55% | 10.8% | 8.55% | 15.8% | -6.25% |
| OCCN1CCN(C2=Nc3cccnc3Nc3cscc32)CC1 | -41.2% | -1.15% | -22.6% | -9.75% | -5.05% | -8.75% |
| c1ccc(C2(c3ccccc3)CC([P+](c3ccccc3)(c3ccccc3)c3ccccc3)N=N2)cc1 (configuration not stated) | 99.3% (active) | 99.6% (active) | 99.7% (active) | 99.4% (active) | 97.5% (active) | 99.5% (active) |
| COCCOC(=O)C(O)c1ccccc1 (configuration not stated) | 23.9% | 13.9% | 9.05% | 9% | 12.8% | 10.4% |
| CCCC(CCC)(CCC)CCN(C)C | -6.85% | -5.95% | -14.9% | -23.9% | -8.65% | -33.8% |
| O=C(c1ccccc1)C1(Cl)CCCCC1 | -9.95% | -12.6% | -10.8% | -8.45% | -5.15% | 15.6% |
| COc1ccc(-n2[nH]c3c(cnc4ccccc43)c2=O)cc1 | 6.35% | -33.9% | -33% | -10.8% | -22.8% | 2% |
| CC(Nc1cc(Cl)ccc1C(=O)O)C(=O)O (configuration not stated) | 0.9% | 14.7% | -9.75% | -40.1% | -11.2% | -8.05% |
| CC1(C)Oc2ccc3c(=O)c(-c4ccccc4)c(-c4ccccc4)oc3c2C1C(=O)O (configuration not stated) | 12.5% | -1.35% | -17.6% | 12.8% | 0.25% | 10.8% |
| Cc1ccc(S(=O)(=O)N2CN3CN(C2)CN(S(=O)(=O)c2ccc(C)cc2)C3)cc1 | 0.4% | -26.9% | -9.15% | 9.05% | 6.4% | -4.2% |
| COc1cccc(Oc2ccc(C)cc2)c1 | 17.2% | -12.8% | -18.6% | -19.1% | 8.95% | -21.9% |
| CC1CCCN2C(=O)CN(Cc3ccccc3)CC(=O)N12 (configuration not stated) | 9.85% | -3.3% | -8.55% | 13.4% | 3.1% | -4.45% |
| CS(=O)(=O)c1nsc(N)n1 | -14% | -8.6% | -5.25% | 2.15% | -0.1% | 2.7% |
| Cc1ccnc(N(C)CCN2CCCCC2)c1 | 2.75% | 8.15% | 7.3% | -34.5% | 12.4% | -20.8% |
| CN(C)CC1CC=CCC1CN(C)C (configuration not stated) | -19.8% | 0% | -5.6% | -15.7% | 6.85% | -8.7% |
| CCOc1ccc(-c2oc(/C=N/NS(=O)(=O)c3ccc(C)cc3)c([N+](=O)[O-])c2-c2ccc(OCC)cc2)cc1 | 59.7% | 37.5% | 64% | 62.2% | 44.6% | 58.5% |

| SMILES | growth inhibition [1] | growth inhibition [2] | growth inhibition [3] | growth inhibition [4] | growth inhibition [5] | growth inhibition [6] |
| --- | --- | --- | --- | --- | --- | --- |
| CCC(C)(N)C(=O)O (configuration not stated) | 10% | 13.3% | 5.1% | 2.6% | 18.2% | 4.05% |
| Cc1cc(C)n2nc3c4ccsc4ncc3c2n1 | -5.2% | -5.45% | -15.9% | 2.45% | 0.1% | -6.8% |
| C=C(CCCCCCCCC)CC(=O)SCCNC(=O)CCNC(=O)C(O)C(C)(C)COP(=O)(O)OP(=O)(O)OCC1OC(n2cnc3c(N)ncnc32)C(O)C1OP(=O)(O)O (configuration not stated) | -7.95% | -14.8% | 0.55% | -17% | -19.6% | 0.4% |
| CN(C)CC(CN(C)C)C(O)c1ccccc1 (configuration not stated) | 2.4% | -11.5% | -6.35% | 12% | -4.8% | -13.1% |
| COc1ccc2c(c1)CC1c3[nH]c4ccccc4c3CCN1C2 (configuration not stated) | 52.7% | 35.5% | 52.9% | 32.5% | 19.1% | 79% (active) |
| N=c1ccccn1CC(O)COc1ccccc1 (configuration not stated) | -11.2% | -9.6% | -1.6% | 1.1% | 4.2% | -5.8% |
| COc1cc(C(=O)CCC(=O)O)c(OC)c(CBr)c1CBr | -20.3% | -0.4% | -2.7% | -23.8% | -2.15% | -13.8% |
| CC(=O)c1ccc(Cl)c(Cl)c1 | -3.6% | -0.5% | -3.75% | 14.9% | 4.7% | -15.3% |
| CC(=O)CCCCO | -6.8% | -2.5% | 10.8% | -8.55% | 2.8% | -18.1% |
| CC1C[C@]2(C)C(=NCCN)Nc3ccccc3[C@@H]2N(C)c2ccccc21 (some centres not stated) | -14.4% | -25.6% | -10.8% | -28.6% | -13.2% | 13.3% |
| CCOC(=O)C(=O)C(CCc1ccc2ccc3cccc4ccc1c2c34)C(=O)OCC (configuration not stated) | 10.2% | 20.9% | 6.55% | -21.8% | 0.35% | 31.4% |
| O=c1cc(NCc2cccc3ccccc23)[nH]c(=O)[nH]1 | 4.45% | 24.1% | -5.25% | -10.1% | -0.75% | -7.1% |
| COc1cccc(C2c3cc4c(cc3OC(C)(OC)C2C)OCO4)c1 (configuration not stated) | 19.8% | 22.8% | 21.4% | -83.6% | 4.25% | 15.8% |
| CCOC(=O)CCc1c[nH]c2ccccc12 | -12.3% | -17.1% | -9.9% | -9.85% | 0.2% | -3.5% |
| N/C(=C\C(=O)c1ccccc1)C(=O)c1ccccc1 | 5.7% | 4.65% | -15.5% | -10.7% | 0.65% | -1.55% |
| COC(=O)CCC(=O)c1ccc2c(c1)CC1(C2)Cc2ccc3c(c2C1)CCCC3=O (configuration not stated) | -10.9% | -27.1% | -14.1% | 5.9% | -13.6% | -4.25% |
| CC(C)=CC1C(C(=O)O)C1(C)C (configuration not stated) | 5.55% | -13.2% | 3.35% | -2.95% | 8.4% | 10.2% |
| COc1cc(/C=C/C(=O)c2ccccc2O)cc(OC)c1OC | -1% | -17.1% | 16.4% | -6.35% | -9.15% | 13.8% |

— PubChem BioAssay (NCI)
